# MITF inh: blocks human microphthalmia-associated transcription factor | inhibition, % at 2.6 µM | AlphaScreen MITF homodimerization, bead proximity signal | O75030 | AID 1259374 | actives 0.91% (n = 650,000); in the data active = inhibition above about 50%
# FBW7 act: human FBW7 E3 ligase activation, primary screen; Q969H0; AlphaScreen FBW7–phospho-cyclin E peptide binding, activator screen; normalized activity (activation), % at 26.1 µM; actives 0.13% (n = 650,000); AID 1259310; in the data active = normalized activity above about 1.9%;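 note: purified mutant Fbw7 with reduced substrate affinity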
# Target sequence (Q969H0 whole entry, looked up): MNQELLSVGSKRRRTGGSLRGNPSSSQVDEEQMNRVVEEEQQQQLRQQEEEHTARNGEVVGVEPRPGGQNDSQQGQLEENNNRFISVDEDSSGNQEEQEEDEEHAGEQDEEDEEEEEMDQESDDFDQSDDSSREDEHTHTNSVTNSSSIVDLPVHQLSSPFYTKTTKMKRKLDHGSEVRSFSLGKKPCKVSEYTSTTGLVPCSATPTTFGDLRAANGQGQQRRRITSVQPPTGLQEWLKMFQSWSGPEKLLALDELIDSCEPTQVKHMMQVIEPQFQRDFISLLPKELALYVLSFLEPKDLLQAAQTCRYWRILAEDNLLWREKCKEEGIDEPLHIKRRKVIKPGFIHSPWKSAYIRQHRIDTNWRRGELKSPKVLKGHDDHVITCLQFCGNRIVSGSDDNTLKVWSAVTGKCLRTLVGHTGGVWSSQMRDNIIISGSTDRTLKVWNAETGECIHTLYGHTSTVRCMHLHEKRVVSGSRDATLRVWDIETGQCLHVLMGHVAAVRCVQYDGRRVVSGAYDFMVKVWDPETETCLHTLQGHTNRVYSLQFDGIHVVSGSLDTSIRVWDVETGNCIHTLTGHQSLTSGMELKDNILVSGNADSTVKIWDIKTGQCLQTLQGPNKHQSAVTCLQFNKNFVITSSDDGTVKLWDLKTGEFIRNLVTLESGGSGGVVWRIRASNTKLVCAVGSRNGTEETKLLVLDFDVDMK
# TEAD-YAP block: TEAD-YAP interaction inhibition; HEK-TIYL cells, TEAD-Gal4/YAP UAS-luciferase luminescence; inhibition, % at 9.12 µM; actives 1.4% (n = 640,000); AID 1259422; in the data active = inhibition above about 32%
# GPR151 activ: activators of human GPR151; Q8TDV0; PathHunter beta-arrestin GPR151 cells, luminescence; activation, % at 11.2 µM; actives 1% (n = 650,000); AID 1508602; in the data active = activation above about 4.9%
# GPR151 conf act: human GPR151 activation, confirmation screen. shares compounds with GPR151 activ. GPR151 PathHunter beta-arrestin cells, luminescence, 90 min; % of EA-reagent control over plate median. activation, % at 11.2 µM. 6,700 tested, under 10 active;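 active = mean percent activation across replicates above the confirmation screen cutoff of 4.91%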
# GPR119 counter: activates human GPR119 in a GPR151 counter-screen; shares compounds with GPR151 activ; GPR119 PathHunter beta-arrestin cells, luminescence, 90 min; 0 = compound-well median, 100 = enzyme-acceptor control; activation, % at 11.2 µM; actives 0.3% (n = 6,700); AID 1508611;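 active = mean percent activation in the counterscreen above 29.09%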;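 note: counterscreen on off-target GPR119 to flag nonselective hits from the GPR151 activator screen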
# Numbers stand for hits; - = inactive; . = no result shown; ! = a repeat was not active. Compounds with a hit are over-represented: about 3.5% of the library has one in this group of screens.
SMILES,MITF inh,FBW7 act,TEAD-YAP block,GPR151 activ,GPR151 conf act,GPR119 counter
CCn1c(SCC(=O)Nc2ccc(C(N)=O)cc2)nnc1-c1ccco1,-,-,-,6.8,-,-
CCCC(=O)n1nc(NCc2ccccc2)nc1NCc1ccccc1,-,-,-,6.9,-,-
Cc1cc(NC(=O)c2cc3c(s2)-c2ccccc2OC3)no1,-,-,-,-,.,.
O=C(Cc1cc(=O)[nH][nH]1)N/N=C/C=C/c1ccccc1,-,-,-,5.3,-,-
CC1CN(C(=O)CCC(=O)N2CCOCC2)c2ccccc2O1 (configuration not stated),-,-,-,8.3,-,-
Cn1nnc2c(N3CCN(C(=O)COc4ccc5ccccc5c4)CC3)ncnc21,-,-,-,5.1,-,-
O=C(c1ccccc1)c1ccc(-n2ccnc2)c([N+](=O)[O-])c1,-,-,-,7.3,-,-
CCOC(=O)N1CCN(C(=O)C2CC23CCN(Cc2ccc4nsnc4c2)CC3)CC1 (configuration not stated),-,-,-,-,.,.
CCCCN1C(=O)S/C(=C/c2ccc(OC)cc2)C1=O,-,-,-,-,.,.
O=C1CCCN1CCCNc1nc2ccccc2c2nc(-c3cccnc3)nn12,-,-,-,6.3,-,-
O=C(Nc1ccc2c(c1)OCO2)c1cnc(N2CCN(Cc3ccc4c(c3)OCO4)CC2)s1,-,-,-,-,.,.
O=C(Nc1ccc(F)c([N+](=O)[O-])c1)c1ccc(-c2cccc(Cl)c2)o1,-,-,-,-,.,.
CCOc1ccc(NC(=O)CSC2=C(C#N)C(c3ccco3)C(C(=O)Nc3ccccc3)=C(C)N2)cc1 (configuration not stated),-,-,-,5.0,-,-
Cc1cc(NCC2CCCO2)nc(Nc2ccc(N3CCOCC3)cc2)n1 (configuration not stated),-,-,-,4.9,-,-
C/C(CC(C)C)=N/NC(=O)c1ccc(Br)cc1,-,-,-,-,.,.
CC1CCCN(CCCNC(=O)c2ccc3c(c2)NC(=O)C(N2CCOCC2)S3)C1 (configuration not stated),-,-,-,6.2,-,-
N#C/C=C(\c1ccc(F)cc1)N1CCOCC1,-,-,-,8.4,-,-
COc1ccc(-c2ocnc2C(=O)Nc2nncs2)cc1OC,-,-,-,-,.,.
Cc1ccccc1N1CCN(C2=NC(=O)/C(=C\c3ccccc3OC(C)C)S2)CC1,-,-,-,-,.,.
CCC(C)N(C(=O)c1csnn1)C(C(=O)NCc1ccc(F)cc1)c1ccco1 (configuration not stated),-,-,-,7.2,-,-
O=C(NC1Cc2ccccc2C1)c1ccc(OC2CCN(C(=O)C3CC3)CC2)cc1,-,-,-,8.1,-,-
CC(C)NC(=O)C(=O)NNC(=O)c1ccc(C(C)(C)C)cc1,-,-,-,5.7,-,-
O=C(NC1CCCCC1)c1ccc(Br)cc1,-,-,-,-,.,.
CCC(=O)Nc1sc2c(c1C(=O)Nc1ccc(OC)cc1)CCC(C(C)(C)C)C2 (configuration not stated),-,-,-,8.8,-,-
COc1ccc(S(=O)(=O)NCCCCCC(=O)O)cc1C(=O)O,-,-,-,8.8,-,-
SMILES,MITF inh,FBW7 act,TEAD-YAP block,GPR151 activ,GPR151 conf act,GPR119 counter
Cc1ccc(S(=O)(=O)c2ccc(-c3ccc([N+](=O)[O-])cc3)cc2)cc1,-,-,-,-,.,.
O=C(Nc1ccnn1C1CCN(C(=O)c2csc3c2CCCC3)CC1)C1CC1,-,-,-,-,.,.
N=C1/C(=C\c2coc3ccccc3c2=O)C(=O)N=C2SC(Cc3ccccc3)=NN12,-,-,-,-,.,.
CC1CCN(c2nc3ccccn3c(=O)c2/C=N/NC(N)=S)CC1,-,-,-,-,.,.
COc1ccc(S(=O)(=O)NNC(=S)NCC2CCCO2)c(OC)c1 (configuration not stated),-,-,-,5.0,-,-
COc1ccc(-c2nnc3ccc(SCc4ccccc4)nn23)cc1OC,-,-,-,5.6,-,-
CCn1nnc2c(NCCc3cccc(OC)c3)ncnc21,-,-,-,-,.,.
Cc1cc(C)c(C#N)c(SC/C=C/c2ccccc2)n1,-,-,-,7.0,-,-
C=CCOc1ccccc1/C=N/NC(=O)c1cccc(I)c1,-,-,-,11,-,-
CCN(CC)C(=O)C1CCCN(c2nc(NCCc3ccc(OC)cc3)c3ncn(C4CCCCC4)c3n2)C1 (configuration not stated),-,-,-,10.0,-,-
O=C(CSc1nc2ccccc2c(=O)[nH]1)N1CCc2ccccc2C1,-,-,-,-,.,.
CCCCCCCCCCCCCc1ccco1,-,-,-,7.1,-,-
Cc1c(C(=O)Nc2ccc3c(c2)OCO3)sc2ncn(CC(=O)N3CC(C)CC(C)C3)c(=O)c12 (configuration not stated),-,-,-,5.0,-,-
CCc1cc2c(=O)c(-c3ccc4c(c3)OCCO4)coc2cc1OC(C)C(=O)OC (configuration not stated),-,-,-,6.8,-,-
COc1ccc(COC(=O)C2=C(C)NC3=C(C(=O)CC(C)(C)C3)C2c2ccc(O)c(OC)c2)cc1 (configuration not stated),-,-,-,-,.,.
O=C(Oc1ccccc1[N+](=O)[O-])c1ccccc1Cl,-,-,-,10.2,-,-
CCc1cccc(C)c1NC(=O)CCS(=O)(=O)c1ccc2c(c1)SC(C)C(=O)N2 (configuration not stated),-,-,-,-,.,.
COc1cccc(C2C(C(C)=O)=C(O)C(=O)N2c2nc3ccccc3s2)c1 (configuration not stated),-,-,-,-,.,.
c1cc(-c2noc(C3CCNCC3)n2)ccn1,-,-,-,-,.,.
N#C/C(=C(/O)c1cccc(C#N)c1)c1nnc(N2CCOCC2)n1-c1ccccc1,-,-,-,-,.,.
O=C(c1ccc(Cl)cc1Cl)N1CCN(Cc2ccccc2)CC1,-,-,-,-,.,.
Nc1ncnc(Nc2ccc(Nc3ccccc3)cc2)c1[N+](=O)[O-],-,-,-,8.7,-,-
O=C(CSc1nc(Nc2ccc(F)c(F)c2)c2ccccc2n1)c1ccc(F)cc1,-,-,-,5.1,-,-
CC(=O)c1ccc(N2CCN(C(=O)Nc3cccc(F)c3)CC2)cc1,-,-,-,11,-,-
